From ChEMBL document CHEMBL3988442, “University of Dundee, Small-Polar-MMV Screening Library” (2021)
About 13,000 (27%) of roughly 48,000 compounds showed an effect of 50% or more. The list shows a part of the results.

system: Wolbachia pipientis; assay: Anti-Wolbachia Cell-Based Screen; type: functional; design: scale not given: in the data most compounds retested in dose-response had high values; conditions: 5 µM

SMILES | Percent Effect [%]
CN(C)CCO[C@H]1CN(CC2CC2)[C@@H]2CCCO[C@H]12.O=C(O)C(F)(F)F.O=C(O)C(F)(F)F | 109
COc1ccc(S(=O)(=O)NCCCc2ccc(N(C)C)cc2)cc1Cl | 10.52
Cc1cnc(CN2CCOC(CNc3cccnn3)C2)cn1 (stereo unspecified) | 0.4879
COc1ccc(C(=O)N2CC(=O)N(C3CCC3)CC(O)C2)c(OC)c1 (stereo unspecified) | 143.6
CS(=O)(=O)N1CCO[C@@H]2CN(C(=O)C3CC(F)(F)C3)C[C@@H]2C1 | 99.59
Cc1cc(C)c(NC(=O)Nc2cnn(CC(O)CN(C)C)c2)c(C)c1 (stereo unspecified) | 101.9
CN(C)c1ncc(CNS(=O)(=O)c2cc(F)ccc2Cl)n1C | -4.152
COCCC(=O)N1CCN(CC2CC2)c2ncccc2C1 | -45.17
CC(C)NC(=O)CCNC(=O)Nc1cccc(-c2nccn2C)c1 | -18.82
CC(C)CN1CCOC[C@H](Oc2ccc(S(C)(=O)=O)cc2)C1 | 2.76
CCN(Cc1ccoc1)C(C(N)=O)c1ccc(C#N)cc1 (stereo unspecified) | 0.4454
Cl.c1cc(CNCc2cccc3c2OCCCO3)cc(Cn2cncn2)c1 | 92.05
O=C1CC(NCc2cccc(O)c2)CN1CCc1cccc(Cl)c1 (stereo unspecified) | 126.2
COCCNC(=O)[C@@H]1CC[C@@H]2[C@@H](CCN2Cc2cnn(C)c2)O1 | -9.722
Cc1nncn1CCNC(=O)C(C)(C)c1cccc(F)c1 | -15.91
CC(C)Oc1cccc(F)c1C(C(=O)O)N(C)Cc1ccon1 (stereo unspecified) | -4.815
CC(C)CNC(=O)C(C)N1CCN(C2CCN(C(C)C)CC2)CC1 (stereo unspecified) | -39.91
O=C(C1=CCCC1)N1C[C@@H]2COC[C@]2(COCC2CC2)C1 | 119
O=C(O)C(F)(F)F.O=C(c1cnccn1)N1CCCC2(CCN(Cc3ccc(F)cc3)C2)C1 (stereo unspecified) | 8.086
CC(CCN1CCCC1=O)NCc1cnc(C2CCC2)s1 (stereo unspecified) | 5.748
O=C(Cc1csc(-c2ccc(Cl)cc2)n1)NC(C(=O)O)c1ccccc1 (stereo unspecified) | 14.14
CC(C)(C)c1n[nH]c(C2CN(CCNC3CCCCC3)CCO2)n1 (stereo unspecified) | -7.813
COCC(NC(=O)NCc1cccc(Cl)c1)c1ccco1 (stereo unspecified) | 4.656
CC(NC(=O)NCCNc1ncccn1)c1cccs1 (stereo unspecified) | 10.74

SMILES | Percent Effect [%]
O=C1CC(NS(=O)(=O)NCc2ccccc2)CN1c1ccccc1Cl (stereo unspecified) | 6.599
Cc1cccc(C(=O)NCCNCC2CNc3ccnn3C2)c1 (stereo unspecified) | -9.397
CC(C)NC(=O)C1CCC2(CCN(c3ncccn3)CC2)CO1 (stereo unspecified) | -6.885
O=C(O)C(F)(F)F.O=C([C@@H]1C[C@@H]2CCN(C3CCOCC3)C[C@@H]2O1)N1CCCC1 | 130.2
CC(C)(C)S(=O)(=O)CCNC1CSCCc2ccccc21 (stereo unspecified) | 8.355
O=C1CCC(C(=O)NCc2nncn2-c2ccccc2)CN1 (stereo unspecified) | 3.893
COCCOc1ccc(S(=O)(=O)Nc2cccnc2O)cc1C | -11.72
O=S(=O)(NCC1CCN(c2cnccn2)CC1)C1CC1 | 99.54
O=C1OCCN1CCOc1nc(-c2ccccc2Cl)no1 | -11.04
COc1ccc(CN(C)[C@@H]2CN(C(=O)c3cccn3C)C[C@H]2O)cc1 | 98.88
CNC(=O)C1CN(C(=O)c2cccs2)CCN(S(C)(=O)=O)C1 (stereo unspecified) | 103.3
COc1cc2nc3n(c(=O)c2cc1OC)CCN(C)CC3 | -3.498
CC(C)n1nc2c(cc1=O)CN(c1nc3ccccc3s1)CC2 | 8.102
CSC(C)C(=O)N1CCCN(Cc2cscn2)CC1 (stereo unspecified) | -14.88
CCCC(=O)N(CCCN1CCOCC1)c1nc2c(F)cccc2s1.Cl | 33.03
CC(=O)N1CCOC(Cc2cccc(C(F)(F)F)c2)C1 (stereo unspecified) | -10.28
Cc1nn(Cc2ccccc2)c(C)c1CNC1CCc2ncnn2C1 (stereo unspecified) | 117.1
CCc1nc(C2CCCN2C(=O)c2ccc3c(c2)nc(C)n3C)no1 (stereo unspecified) | 0.7608
CNC(=O)[C@@H]1COC[C@H]2CN(C(=O)COc3ccccc3)C[C@H]21 | -5.187
CCn1cnnc1C1CCN(C(=O)CCCOc2ccccc2)CC1 | 6.265
Cc1ccccc1SC1CCN(C(=O)C2CNC(=O)N2)CC1 (stereo unspecified) | 2.436
O=C(O)C(F)(F)F.O=C(O)C(F)(F)F.c1cncc(-c2ccc3c(c2)CCC32CCN(Cc3ccco3)CC2)c1 | 99.06
CCN(Cc1nc(COC)no1)C[C@]1(O)CCCN2CCCC[C@@H]21 | -7.865
c1ccn2cc(CN3CCCC(c4ccn[nH]4)C3)nc2c1 (stereo unspecified) | 9.447

SMILES | Percent Effect [%]
CCC(C)C(=O)Nc1ccc(CCN2CCOCC2)cc1 (stereo unspecified) | 92.28
COc1cccn(C(C)C(=O)NC2CCCC2)c1=O (stereo unspecified) | 10.4
O=C(c1cc(C2CC2)[nH]n1)N1CCN(Cc2ccc3c(c2)OCO3)CC1 | 118.4
Cn1cc(C(=O)CC2CCCN2C(=O)c2ccn3ccnc3c2)cn1 (stereo unspecified) | 8.483
CCc1nc(C)ncc1C(=O)N1CC(=O)N(C)c2ccccc21 | -0.2346
CN1CCOC[C@H]1c1nc(-c2ccc(F)cc2F)c[nH]1 | 2.014
O=C(O)c1ccc(S(=O)(=O)Nc2ccccc2CC(F)(F)F)c(F)c1 | -4.395
CCC(CO)N(Cc1ccsc1)Cc1ccccc1C(=O)O (stereo unspecified) | 6.266
O=C(c1ccnnc1)N1C[C@@H](OCC2CCCC2)[C@H]2OCCC[C@H]21 | -2.599
CCc1nc(NC(=O)NCCc2cccc(C)n2)nn1C | -4.482
Cc1ccsc1C(=O)N1CC2CC1(C(=O)NCC1CC1)C2 | -19.62
CC(C)(C)Cc1noc2ncc(C(=O)N3CCCSCC3)cc12 | -8.808
CCc1cnc(N2CCCC(CCC(N)=O)C2)nc1 (stereo unspecified) | 109.3
Cc1ccc(F)c(S(=O)(=O)NCc2cccc(N3CCOC3=O)c2)c1 | -1.653
CN(c1ncc(C(N)=O)cc1Cl)C1CCC(c2ccccc2)CC1 (stereo unspecified) | -13.88
Cc1nn(CCC#N)c(C)c1CCC(=O)N(C)Cc1ccsc1 | 21.07
CCN1CCC(NC(=O)CN2CCCCC2Cn2cc(C)cn2)CC1 (stereo unspecified) | 7.683
Cc1ccc2cc(C(=O)NCCN3CCS(=O)(=O)CC3)c(C)nc2c1 | -6.636
O=C(Nc1ccccc1)N1C(CN2CCOCC2)[C@]2(O)CC[C@H]1CC2 (stereo partly specified) | 91.52
CO[C@H]1CCN(Cc2nccs2)C[C@@H]1Cc1ccccc1 | 1.604
O=C(NC[C@H]1OC[C@@H](NC2CCC2)[C@@H]1O)c1cccs1 | 2.166
O=C(COCC1CC1)Nc1ccn(Cc2cccc3cccnc23)n1 | -5.086
CN1C[C@@H](NC(=O)c2cc(F)cc(F)c2)C[C@H]1C(=O)NCc1ncc[nH]1 | 4.795
COc1ccnc(N2CCN(C(=O)Cc3ccn(C(C)C)n3)CC2)n1 | 115.4

SMILES | Percent Effect [%]
COCC(=O)N1CCC2(CC1)CC(OC)CO2 (stereo unspecified) | -10.72
Cc1ccc(CCC(=O)N2CCC(Nc3cccnn3)CC2)cc1 | 118.9
COc1c(C)cnc(CN2CCC(N(C)S(C)(=O)=O)CC2)c1C | 116.9
O=C(Cc1csc(-c2ccccc2)n1)N[C@@H](C(=O)O)c1ccccc1 | 112.5
CN1CC(=O)N(c2ccccc2)CC12CCN(C(=O)c1ccnnc1)C2.O=C(O)C(F)(F)F (stereo unspecified) | 94.6
CCS(=O)(=O)N1CCC2(CN(c3cccc(C)n3)C2)C1.O=C(O)C(F)(F)F | 1.878
CN(C(=O)C1CCOCC1)[C@@H]1CCC[C@@H](N2CCCC2)[C@@H]1O | 75.81
Cc1ccc([C@@H]2CN(C(=O)c3cc(C)n[nH]3)C[C@H]2NC(=O)C2CC2)cc1 | 4.814
Cc1nc(C)n(CC2CN(c3ncnc4[nH]ccc34)CCO2)n1 (stereo unspecified) | 9.938
COC(=O)[C@@H]1C[C@@H](O)CN1Cc1ccn(-c2ccc(F)cc2)n1 | -13.47
COCCN(Cc1cccnc1)c1nc(C)nc2oc(C)nc12 | 1.02
CC(Oc1ccccc1C(F)(F)F)C(=O)NCC(=O)N1CCCC1 (stereo unspecified) | -9.214
O=C(O)C(F)(F)F.O=C([C@@H]1COC[C@H]2CN(C3CCCC3)C[C@H]21)N1CCCCO1 | 2.547
CC(C)c1n[nH]c(C2CN(CCc3cccs3)CCO2)n1 (stereo unspecified) | 96.38
Cc1nc(N(C)C)ncc1C(=O)N(Cc1ccncc1)CC1CCCO1 (stereo unspecified) | -9.755
CC1(Cc2cccnc2)NCCc2[nH]cnc21 (stereo unspecified) | 0.4171
Cl.Cn1nc(C2CCN(C(=O)Cc3cccc(F)c3)CC2)c2cccnc21 | -4.432
CCn1ncc2c1C(COC)N(C(=O)c1ccsc1)CC2.O=C(O)C(F)(F)F (stereo unspecified) | 90.11
O=C(O)C(F)(F)F.O=C(c1cccnc1)N1C[C@@H](c2ccccc2)[C@@]2(CCNC2=O)C1 | -21.16
Cn1ccnc1CN(CCO)Cc1ccc(C(F)(F)F)cc1 | -12.47
Cn1cnnc1S(=O)(=O)Cc1cc(Cl)c2c(c1)OCCO2 | -9.232
Cc1ccc(-c2cc(N)c(=O)n(CC(=O)NC3CCCCC3)n2)s1 | -5.352
Cn1ncc2c1C(COCC1CC1)N(C(=O)c1ccncn1)CC2.O=C(O)C(F)(F)F (stereo unspecified) | 6.391
O=C1NCc2ccccc2CC12CCCN(Cc1ccsc1)C2 (stereo unspecified) | 112.5
